Results as given in the supplement of paper PMC9262897, “Low-cost anti-mycobacterial drug discovery using engineered E. coli” (Nature Communications, 2022).
Structures can show the parent of a compound that is named as a salt. ± gives the standard deviation of the averaged measurements.

Tests used:
Experiment in all cases: growth (OD600 after 10 h); higher = more growth (less inhibition)
[1] = test system: E. coli TESEC Alr+ wild-type control; conditions: compound 0.1 mM; raw OD600 reference: median of DMSO wells 0.241, cell-free background 0.041
Experimental: (§1)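 TESEC Mtb Alr E. coli, or the Alr+ wild-type control, in 384-well plates with Prestwick library compounds at 0.1 mM and 1% DMSO, across arabinose induction levels of 1E3 to 1E7 nM. Growth is read as OD600 after 10 h at 37 °C in triplicate biological replicates.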

[2] = test system: E. coli TESEC Mtb Alr; conditions: compound 0.1 mM
Experimental: as §1

[3] = test system: E. coli TESEC Mtb Asd; conditions: compound 0.1 mM
Experimental: (§2)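 TESEC E. coli strains in which the native enzyme is deleted and replaced by arabinose-inducible Mtb Asd, DapB, CysH or TrpD, each grown in its selective medium. Strains were screened against the Prestwick library at 0.1 mM and 1% DMSO in 384-well format at low and high arabinose induction. Growth is read as OD600 after 10 h in triplicate.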

[4] = test system: E. coli TESEC Mtb DapB; conditions: compound 0.1 mM
Experimental: as §2

[5] = test system: E. coli TESEC Alr+ wild-type control; conditions: compound 0.1 mM; raw OD600 reference: median of DMSO wells 0.49, cell-free background 0.052
Experimental: (§3)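 TESEC Mtb Alr E. coli (ΔaraC ΔtolC ΔentC Δalr ΔdadX, arabinose-inducible Mtb Alr) or the Alr+ wild-type control strain, grown in defined M9-fructose medium without D-alanine in 96-well plates with Prestwick library compounds at 0.1 mM and 1% DMSO. Low Alr induction is 0.1 µM arabinose and high induction is 10 mM arabinose.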

[6] = test system: E. coli TESEC Mtb Alr; conditions: compound 0.1 mM; remark: listed apart in the source
Experimental: as §3

[7] = arabinose 1000 nM, raw OD600 reference: median of DMSO wells 0.294, cell-free background 0.041
[8] = arabinose 10000 nM, raw OD600 reference: median of DMSO wells 0.264, cell-free background 0.041
[9] = arabinose 100000 nM, raw OD600 reference: median of DMSO wells 0.201, cell-free background 0.041
[10] = arabinose 1000000 nM, raw OD600 reference: median of DMSO wells 0.193, cell-free background 0.041
[11] = arabinose 10000000 nM, raw OD600 reference: median of DMSO wells 0.146, cell-free background 0.041
[12] = arabinose induction (level): High, raw OD600 reference: median of DMSO wells 0.331, cell-free background 0.041
[13] = arabinose induction (level): Low, raw OD600 reference: median of DMSO wells 0.417, cell-free background 0.041
[14] = arabinose induction (level): High, raw OD600 reference: median of DMSO wells […], cell-free background 0.041
[15] = arabinose induction (level): Low, raw OD600 reference: median of DMSO wells 0.227, cell-free background 0.041
[16] = arabinose 100 nM, raw OD600 reference: median of DMSO wells 0.413, cell-free background 0.052
[17] = arabinose 10000000 nM, raw OD600 reference: median of DMSO wells […], cell-free background 0.052

| SMILES | growth [1] | growth [2, 7] | growth [2, 8] | growth [2, 9] | growth [2, 10] | growth [2, 11] | growth [3, 12] | growth [3, 13] | growth [4, 14] | growth [4, 15] | growth [5] | growth [6, 16] | growth [6, 17] |
| --- | --- | --- | --- | --- | --- | --- | --- | --- | --- | --- | --- | --- | --- |
| CCN(CC)CC#CCOC(=O)C(O)(c1ccccc1)C1CCCCC1 (stereo not drawn) [Oxybutynin chloride] | 0.148 ± 0.0035 | 0.13 ± 0.067 | 0.167 ± 0.004 | 0.131 ± 0.072 | 0.0668 ± 0.00052 | 0.117 ± 0.0015 | 0.137 ± 0.017 | 0.191 ± 0.033 | 0.159 ± 0.0078 | 0.172 ± 0.034 | 0.41 ± 0.043 | 0.398 ± 0.031 | 0.145 ± 0.025 |
| Cc1ccccc1N1C(=O)c2cc(S(N)(=O)=O)c(Cl)cc2NC1C (stereo not drawn) [Metolazone] | 0.214 ± 0.0042 | 0.226 ± 0.031 | 0.258 ± 0.0029 | 0.214 ± 0.0094 | 0.136 ± 0.004 | 0.1376 ± 0.00093 | 0.386 ± 0.049 | 0.422 ± 0.091 | 0.199 ± 0.038 | 0.254 ± 0.087 | 0.481 ± 0.062 | 0.4 ± 0.018 | 0.292 ± 0.011 |
| CCCNC(C)(C)COC(=O)c1ccccc1 [Meprylcaine hydrochloride] | 0.234 ± 0.0059 | 0.298 ± 0.0024 | 0.2777 ± 0.0023 | 0.211 ± 0.0098 | 0.215 ± 0.025 | 0.133 ± 0.0041 | 0.281 ± 0.061 | 0.338 ± 0.025 | 0.182 ± 0.022 | 0.221 ± 0.0093 | 0.6187 ± 0.0042 | 0.419 ± 0.0049 | 0.339 ± 0.0092 |
| CC/C(=C(\c1ccccc1)c1ccc(OCCN(C)C)cc1)c1ccccc1 [Tamoxifen citrate] | 0.0423 ± 0.0005 | 0.0419 ± 0.002 | 0.048 ± 0.0005 | 0.0466 ± 0.0016 | 0.0485 ± 0.0015 | 0.0425 ± 0.00078 | 0.0517 ± 0.002 | 0.0526 ± 0.002 | 0.04873 ± 0.00038 | 0.0937 ± 0.078 | 0.0552 ± 0.015 | 0.0503 ± 0.00091 | 0.0549 ± 0.0014 |
| C(=C\c1ccccc1)/CN1CCN(C(c2ccccc2)c2ccccc2)CC1 [Cinnarizine] | 0.202 ± 0.0048 | 0.246 ± 0.015 | 0.251 ± 0.014 | 0.18 ± 0.011 | 0.147 ± 0.0054 | 0.149 ± 0.0039 | 0.277 ± 0.079 | 0.395 ± 0.02 | 0.205 ± 0.011 | 0.223 ± 0.019 | 0.539 ± 0.055 | 0.431 ± 0.0055 | 0.375 ± 0.0072 |
| Cc1ccsc1/C=C/C1=NCCCN1C [Morantel tartrate] | 0.248 ± 0.0087 | 0.306 ± 0.0079 | 0.252 ± 0.0038 | 0.204 ± 0.012 | 0.176 ± 0.0069 | 0.1525 ± 0.00097 | 0.358 ± 0.016 | 0.379 ± 0.034 | 0.205 ± 0.038 | 0.294 ± 0.089 | 0.513 ± 0.029 | 0.409 ± 0.0089 | 0.259 ± 0.17 |
| CC1=C(C(=O)O)N2C(=O)[C@@H](NC(=O)[C@H](N)c3ccc(O)cc3)[C@H]2SC1 [Cefadroxil] | 0.255 ± 0.012 | 0.2848 ± 0.0015 | 0.274 ± 0.011 | 0.217 ± 0.011 | 0.199 ± 0.002 | 0.137 ± 0.0042 | 0.294 ± 0.035 | 0.444 ± 0.13 | 0.192 ± 0.0046 | 0.222 ± 0.011 | 0.606 ± 0.045 | 0.427 ± 0.012 | 0.326 ± 0.011 |
| CCOC(=O)/C=C(C)/C=C/C=C(C)/C=C/c1c(C)cc(OC)c(C)c1C [Etretinate] | 0.242 ± 0.0089 | 0.308 ± 0.015 | 0.257 ± 0.011 | 0.211 ± 0.0087 | 0.161 ± 0.0097 | 0.151 ± 0.0019 | 0.257 ± 0.042 | 0.341 ± 0.025 | 0.1575 ± 0.0014 | 0.186 ± 0.0064 | 0.544 ± 0.058 | 0.41 ± 0.0092 | 0.344 ± 0.014 |
| CCc1oc2ccccc2c1C(=O)c1cc(Br)c(O)c(Br)c1 [Benzbromarone] | 0.0407 ± 0.001 | 0.0448 ± 0.0076 | 0.0403 ± 0.00069 | 0.0421 ± 0.0019 | 0.03953 ± 0.00015 | 0.047 ± 0.0017 | 0.0473 ± 0.0012 | 0.0482 ± 0.002 | 0.0504 ± 0.0016 | 0.0491 ± 0.001 | 0.05037 ± 5.8e-05 | 0.0588 ± 0.0027 | 0.0513 ± 0.0023 |
| O=C(O)COCCN1CCN(C(c2ccccc2)c2ccc(Cl)cc2)CC1 (stereo not drawn) [Cetirizine dihydrochloride] | 0.21 ± 0.0098 | 0.275 ± 0.0074 | 0.25 ± 0.006 | 0.218 ± 0.017 | 0.183 ± 0.0077 | 0.14 ± 0.0034 | 0.223 ± 0.017 | 0.273 ± 0.045 | 0.168 ± 0.013 | 0.199 ± 0.019 | 0.655 ± 0.047 | 0.41 ± 0.014 | 0.349 ± 0.022 |
| COC(=O)N/N=C/c1c[n+]([O-])c2ccccc2[n+]1[O-] [Carbadox] | 0.197 ± 0.014 | 0.23 ± 0.011 | 0.1488 ± 0.00015 | 0.116 ± 0.003 | 0.117 ± 0.0034 | 0.142 ± 0.0022 | 0.163 ± 0.015 | 0.192 ± 0.054 | 0.163 ± 0.017 | 0.168 ± 0.0094 | 0.143 ± 0.0067 | 0.157 ± 0.013 | 0.082 ± 0.0067 |
| Cc1cn[nH]c1 [Fomepizole] | 0.242 ± 0.0098 | 0.2912 ± 0.0021 | 0.249 ± 0.0059 | 0.231 ± 0.024 | 0.178 ± 0.003 | 0.137 ± 0.0022 | 0.233 ± 0.036 | 0.364 ± 0.065 | 0.193 ± 0.014 | 0.215 ± 0.0091 | 0.554 ± 0.016 | 0.423 ± 0.011 | 0.367 ± 0.017 |
| CC[C@H](C)C(=O)O[C@H]1CCC=C2C=C[C@H](C)[C@H](CC[C@@H]3C[C@@H](O)CC(=O)O3)[C@H]21 [Mevastatin] | 0.15 ± 0.0081 | 0.152 ± 0.1 | 0.166 ± 0.08 | 0.134 ± 0.0032 | 0.0515 ± 0.0016 | 0.0677 ± 0.0034 | 0.135 ± 0.036 | 0.148 ± 0.012 | 0.171 ± 0.054 | 0.134 ± 0.0085 | 0.41 ± 0.019 | 0.406 ± 0.021 | 0.214 ± 0.028 |
| CNCCC=C1c2ccccc2C=Cc2ccccc21 [Norcyclobenzaprine] | 0.182 ± 0.016 | 0.194 ± 0.022 | 0.254 ± 0.014 | 0.157 ± 0.0048 | 0.0991 ± 0.0027 | 0.111 ± 0.0032 | 0.204 ± 0.045 | 0.238 ± 0.036 | 0.186 ± 0.009 | 0.21 ± 0.0089 | 0.514 ± 0.015 | 0.419 ± 0.011 | 0.212 ± 0.011 |
| CN(C)CCCOc1nn(Cc2ccccc2)c2ccccc12 [Benzydamine hydrochloride] | 0.183 ± 0.0043 | 0.224 ± 0.012 | 0.25 ± 0.0088 | 0.167 ± 0.0029 | 0.112 ± 0.0038 | 0.146 ± 0.0037 | 0.193 ± 0.043 | 0.348 ± 0.023 | 0.192 ± 0.023 | 0.216 ± 0.051 | 0.452 ± 0.0099 | 0.404 ± 0.0075 | 0.283 ± 0.021 |
| CC(C)(C#N)c1cc(Cn2cncn2)cc(C(C)(C)C#N)c1 [Anastrozole] | 0.222 ± 0.0057 | 0.274 ± 0.0032 | 0.272 ± 0.0071 | 0.194 ± 0.009 | 0.183 ± 0.0054 | 0.13 ± 0.0054 | 0.339 ± 0.033 | 0.384 ± 0.038 | 0.194 ± 0.011 | 0.214 ± 0.028 | 0.483 ± 0.03 | 0.409 ± 0.0048 | 0.321 ± 0.016 |
